Screening results as filed in PubChem.
GAA850 FXN act: frataxin GAA850 promoter activation; 0.56% of 360,000 active; HEK293 lucGAA850 FXN promoter luciferase reporter, 24 h; percent of 10 µM SAHA response; activation, % at 6 µM;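 active = activation above the average of all compounds screened plus 3 SD, cutoff fixed separately per campaign, cut at about 7.5% in these data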
NR0B1 inh: inhibitors of human orphan nuclear receptor DAX1 (NR0B1) | inhibition, % at 6.75 µM | 0.99% of 340,000 active | AID 504766 | P51843 | HEK293 Gal4-DAX1 luciferase reporter, luminescence;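 active = inhibition above the mean over all tested compounds plus 3 SD, cut at about 4.2% in these data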;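 also: inhibition shows as a rise in luminescence from relieved DAX1 repression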
HSF-1 act: increases HSF-1 driven luciferase reporter signal | NIH3T3-HGL HSF-1 luciferase reporter, MG132, 8 h; 100% = twice DMSO control signal | activation, % at 9 µM | 1.7% of 300,000 active;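 active = mean replicate activation of at least 50% with a set share of replicates each reaching 50%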
HSF1 inh: HSF1 inhibition; NIH3T3-HGL HSE-luciferase, MG132-induced, luminescence 8 h; stronger effect = lower value; activity change, negative = inhibition, % at 7.5 µM (by protocol); 0.77% of 300,000 active;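 active = more than half of replicate wells show activity change below -50%, luminescence cut by over half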;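 also: luciferase reports HSF-1 transcriptional activity via heat shock element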
AHR act: activates the human aryl hydrocarbon receptor. AID 2796. 2.5% of 320,000 active. AHR-responsive luciferase reporter cells, luminescence. P35869. activation, % at 5 µM; in the data active = activation above about 47%
Target sequence (P35869 whole entry, looked up): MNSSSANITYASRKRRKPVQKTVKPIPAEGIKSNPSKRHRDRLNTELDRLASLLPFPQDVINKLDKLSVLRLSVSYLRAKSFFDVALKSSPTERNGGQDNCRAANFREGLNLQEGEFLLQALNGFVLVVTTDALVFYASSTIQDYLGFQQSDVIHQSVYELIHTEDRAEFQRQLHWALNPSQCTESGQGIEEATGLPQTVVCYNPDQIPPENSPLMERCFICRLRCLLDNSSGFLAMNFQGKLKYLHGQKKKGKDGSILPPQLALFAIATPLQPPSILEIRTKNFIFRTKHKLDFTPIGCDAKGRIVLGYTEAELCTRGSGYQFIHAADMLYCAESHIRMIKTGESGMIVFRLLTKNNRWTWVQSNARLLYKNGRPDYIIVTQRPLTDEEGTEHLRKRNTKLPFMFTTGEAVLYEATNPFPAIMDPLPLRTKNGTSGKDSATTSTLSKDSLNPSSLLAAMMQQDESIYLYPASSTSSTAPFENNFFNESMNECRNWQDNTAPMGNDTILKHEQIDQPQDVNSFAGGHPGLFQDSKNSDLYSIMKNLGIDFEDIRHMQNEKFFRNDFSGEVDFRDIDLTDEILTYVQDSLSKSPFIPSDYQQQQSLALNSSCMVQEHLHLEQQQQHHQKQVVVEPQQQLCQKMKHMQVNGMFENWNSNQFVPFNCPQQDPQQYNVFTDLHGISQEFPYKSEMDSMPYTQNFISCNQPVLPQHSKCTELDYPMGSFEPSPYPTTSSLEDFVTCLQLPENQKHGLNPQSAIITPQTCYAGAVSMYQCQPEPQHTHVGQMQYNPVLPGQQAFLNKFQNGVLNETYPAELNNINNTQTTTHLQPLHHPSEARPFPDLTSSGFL
Numbers stand for hits; - = inactive; ? = inconclusive; . = not tested or not shown. Shown are actives, neighbours in structure and some others; about 5.4% of the full set was active somewhere.

SMILES | GAA850 FXN act | NR0B1 inh | HSF-1 act | HSF1 inh | AHR act
Cc1c(-n2cc(C(=O)c3ccccc3O)cc(C#N)c2=O)c(=O)n(-c2ccccc2)n1C | - | - | 109 | - | -
CC(=O)Nc1ccc(-c2ccnc3c2CC(C)(C(=O)Nc2cccc(C(F)(F)F)c2)O3)cc1 (centres undefined) | - | . | . | . | .
CC(=O)c1cnc(Nc2ccc(C)cc2)s1 | - | 4.7 | - | - | -
Cc1[nH]n(-c2ccccc2)c(=O)c1/C=N/N1C(=O)c2ccc3c4c(ccc(c24)C1=O)CC3 | - | - | 74.9 | - | -
COc1ccccc1CNc1ncc(-c2ccccc2)n1C | - | - | - | - | .
O=C(C1CCC(CNc2c(N3CCCCC3)c(=O)c2=O)CC1)N1CCN(C2CCCCC2)CC1 (centres undefined) | - | 4.4 | - | - | -
Oc1ccc2ccccc2c1C=NCc1cn2ccsc2n1 | - | - | - | - | 66
Cc1ccnc(NC(=O)Nc2ccc3c(c2)N(C)C(=O)CS3)c1 | - | - | 69 | - | -
Cc1cc(N/N=C/c2ccccc2Br)nc2ccccc12 | - | - | - | - | 52
CCOC(=O)Cn1nnnc1C(C(C)C)N(Cc1cccs1)Cc1cc2cc(C)ccc2[nH]c1=O (centres undefined) | - | 4.3 | - | - | -
CC(=O)Nc1ccc(NC(=O)COC(=O)c2cnccn2)cc1 | - | - | - | - | -
Cc1ccccc1Cn1c(=O)n(C)c(=O)c2sccc21 | - | - | - | - | -
O=[N+]([O-])c1ccccc1/C=C/C=N/n1c(-c2ccc(Cl)cc2)n[nH]c1=S | - | - | - | - | 60
NNC(=O)CN1CCCc2ccccc21 | - | - | - | - | 71
O=C(CSc1nc2cc(Cl)ccc2s1)Nc1cccc(S(=O)(=O)N2CCOCC2)c1 | - | - | - | -54 | -
COc1ccc(C(=O)/C=C/c2ccccc2OC)c(OC(=O)c2ccc([N+](=O)[O-])cc2)c1 | - | - | ? | - | -
CCn1c(=O)c2cc(C(=O)NCCOC)sc2c2ccccc21 | - | - | - | - | -
Cc1ccc(-c2nnn(CC(=O)N(CC(=O)NC3CCCCC3)c3cccc(F)c3)n2)o1 | - | - | - | - | .
COc1c2ccoc2c(OC[C@@H](O)C(C)(C)O)c2oc(=O)ccc12 | - | - | - | - | 50.4
CCOc1ccc2oc(C(=O)Nc3cc(C)ccn3)c(C)c2c1 | - | - | - | - | -
COc1ccccc1NS(=O)(=O)c1ccc(NC(=O)Cc2cccs2)cc1 | - | - | 58 | - | -
O=C(NNc1c2ccccc2nc2ccccc12)c1ccc(O)cc1O | - | - | - | - | -
O=C(c1ccc(-c2ccccc2Cl)o1)N1CCN(c2ccccc2O)CC1 | - | - | - | - | -
O=C(NC(=S)NC1CCCCC1)c1ccccc1[N+](=O)[O-] | - | - | - | - | -
COc1ccccc1C(=O)Nc1ccc(C)cc1C(=O)c1ccccc1 | - | - | - | - | 52
SMILES | GAA850 FXN act | NR0B1 inh | HSF-1 act | HSF1 inh | AHR act
Cc1ccc(CN2CCC(n3nccc3NC(=O)CCOc3ccccc3)CC2)cc1C | - | - | - | - | -
CC1(C(=O)NS(=O)(=O)c2cccs2)CCN1C(=O)CC1CCCC1 (centres undefined) | - | . | . | . | .
O=C(Nc1ccccc1O)/C(=C\c1ccccc1)NC(=O)c1ccccc1 | - | - | - | - | -
CCOC(=O)C(CC)(CC)C(=O)/C=C/c1cccc(Br)c1 | - | - | 251.0 | - | -
COc1ccc(S(=O)(=O)N2CCCCCC2)cc1NC(=O)Cc1n[nH]c(=O)c2ccccc12 | - | - | . | . | .
O=C(c1cccs1)N1CCN(S(=O)(=O)c2cccc(Cl)c2Cl)CC1 | - | - | . | . | .
COCCCNC(=O)c1cn(CC(C)C)c(=O)c2c1c1ccccc1n2C | - | - | - | -75 | -
O=C(COc1ccc(S(=O)(=O)N2CCOCC2)cc1)NCCN1CCOCC1 | - | - | - | - | -
Cc1ccc(NS(=O)(=O)N2CCCCC2)cc1 | - | - | . | . | .
c1ccc(Nc2nnc(-c3cccc4ccccc34)o2)cc1 | - | . | - | - | -
CCCCC(=O)NC(c1ccco1)c1cc(Cl)c2cccnc2c1O (centres undefined) | - | - | - | - | -
Cc1ccc(CNC(=O)CS(=O)(=O)Cc2nc(-c3ccccc3F)oc2C)cc1 | - | - | 57 | - | -
COCCn1nnnc1CN1CCC(NC(=O)c2ccc(Br)cc2)CC1 | - | - | - | - | -
CC(C)Oc1ccc(CNC(=S)N/N=C/c2ccc([N+](=O)[O-])cc2)cc1 | - | - | - | -67 | -
CC(C)(C)Nc1nc2cc([N+](=O)[O-])ccc2o1 | - | - | - | - | -
COc1ccc(C(N)=S)cc1 | - | 4.3 | - | - | -
CCCCN1C(=S)SC(C)(C)C1/[N+]([O-])=C/c1ccc(S(=O)(=O)NC)cc1 (centres undefined) | - | - | - | - | -
O=C(COc1ccccc1)Nc1cc(NC(=O)COc2ccccc2)cc(C(=O)O)c1 | - | - | - | - | -
CCOc1cc(-c2sc(Nc3ccc(CC)cc3)n[n+]2-c2ccccc2)ccc1OC | - | - | . | . | -
CCOC(=O)c1c(C)oc2c1c(C(c1ccccc1)N1CCOCC1)c(O)c1ccccc12 (centres undefined) | - | 4.2 | - | - | -
O=C(Cn1cccn1)c1ccccc1 | - | - | - | - | -
N#Cc1cccnc1Nc1cccc(Cl)c1 | - | - | - | - | 77.1
Cc1ccc(-n2nc(C)c(=O)c(-c3ccccc3)c2NC(=O)c2cccs2)cc1 | - | 5.5 | - | - | -
CC(C)(C)NC(=O)c1c(F)c(F)c(F)c(F)c1F | - | - | - | -72 | -
COc1ccccc1N1C(=O)S/C(=C\c2cccs2)C1=O | - | - | - | - | 78
SMILES | GAA850 FXN act | NR0B1 inh | HSF-1 act | HSF1 inh | AHR act
CCOC(=O)c1c(C)[nH]c(C)c1S(=O)(=O)NC(C)Cc1ccco1 (centres undefined) | - | - | - | - | -
COc1ccc(NC(=O)c2cc3ccccc3o2)cc1 | - | - | 55 | - | -
CC1=NN(C(N)=S)C(=O)C1N=Nc1cccc(C)c1 (centres undefined) | - | - | - | - | 64
COc1cccc(O)c1CN1CCC(C(=O)Nc2ccc(Oc3cccnc3)cc2)CC1 | - | - | - | - | -
CC(C)n1c(/C=C/c2ccccc2)nc2ccccc21 | - | - | 107 | - | 57
COc1cc(C(=S)N2CCCC2)ccc1OCc1ccc(C)cc1 | - | - | - | - | -
O=C(N/N=C/c1cn(-c2ccccc2)nc1-c1cc2ccccc2o1)c1cccnc1 | - | - | - | - | 51.4
Cc1cc(C)nc(Nc2ncc(O)n2-c2ccc(C)c(Cl)c2)n1 | - | - | - | - | 57
CN(C)CCCN(C(=O)/C=C/c1cccs1)c1nc2c(F)cccc2s1 | - | - | - | - | .
O=[N+]([O-])c1ccccc1CCc1cnc(Cl)s1 | - | - | - | -63 | -
Cc1cc(C(=O)COC(=O)c2ccc(O)cc2)c(C)n1CC(F)(F)F | - | - | . | . | -
